Screening results from PubChem.
Nrf2 ARE act: activators of Nrf2 (ARE) signaling | AREc32 ARE-luciferase reporter (MCF7-derived line), luminescence, 24 h | Potency, µM (titrated, usually from 46.1 µM), without a hit: top-dose activation, usual class: activators | 410,000 tested, 0.31% active | AID 624171; also: % of control where 0% means no effect; nearly all actives have a fitted effect of over 65% in size
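ARE-driven firefly luciferase activity in AREc32 cells measured after a 24 hr compound exposure at 37 deg C, using Steady-Glo reagent and a 30 min room-temperature hold.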
A549 tox: counter-screen for Nrf2 inhibitors: cytotoxicity in A549 cells. Potency, µM (series often up to 46 µM), for the others: at the highest dose activity change, negative = cytotoxicity, usual class: inhibitors. AID 504648. 390,000 tested, 0.16% active. A549 ARE-Fluc cells, CellTiter-Fluor viability, 18-24 h; also: % is scaled to controls: 0 for no effect and ±100 for the full control effect
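Cytotoxicity counterscreen: CellTiter-Fluor fluorescence was measured in A549 ARE_Fluc cells after 18-24 h of compound exposure in a concentration series. The subsequent BugLite luminescent read reports ARE-luciferase activity.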
Nrf2 inh: Nrf2 pathway inhibition; A549 ARE-Fluc reporter, luciferase luminescence, 18-24 h; Potency, µM (top dose mostly 46 µM), without a hit: top-dose activity change, negative = inhibition, most hits filed as inhibitors; 360,000 tested, 2.1% active; AID 504444; also: % is scaled to controls: 0 for no effect and ±100 for the full control effect; nearly all actives have a fitted effect of over 60% in size
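In this cell-based qHTS, ARE-driven firefly luciferase in A549 cells reports Nrf2 activity; the luminescent signal after BugLite lysis is the measured value, with a prior CellTiter-Fluor read for cell health.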
HepG2 viability: counter-screen for TGF-b inhibitors: cytotoxicity in HepG2 cells; HepG2 CAGA-GFP viability, ATP luminescence, 18 h; Potency, µM (doses to about 46.1 µM), inactives show at the highest dose activity change, negative = cytotoxicity, most hits filed as cytotoxic; 410,000 tested, 0.76% active
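CellTiter-Glo luminescence gave cytotoxicity after 18 hours at 37 degrees C. The cells were HepG2 CAGA-GFP in 1% FBS DMEM, stimulated with 500 pg/mL TGF-beta after compound addition. %Activity was normalised to no-cell wells (complete cell-killing) and DMSO (no toxicity), and curves were fitted and classified.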
TGFb inhibitor: TGF-b pathway inhibition; Potency, µM (titrated, usually from 46.1 µM), inactives show at the highest dose activity, negative = inhibition, actives largely listed as inhibitors; HepG2 CAGA-GFP TGF-b/SMAD3 reporter, GFP fluorescence, 18 h; TGF-beta stimulated, 500 pg/mL final; 410,000 tested, 1.2% active; also: % is scaled to controls: 0 for no effect and ±100 for the full control effect; nearly all actives have a fitted effect of over 65% in size
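Cell-based qHTS in HEPG2 carrying a CAGA-GFP Smad reporter; compounds added before 500 pg/mL final TGF-beta, 18 h incubation at 37 degrees C, GFP fluorescence quantified per cell by imaging cytometry.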
Active calls of the source: *; ? = inconclusive; · = no result given; [ ] = another dose, or the depositor's remark. The list is not random: actives were taken first. Their share in the collection is about 3.6%. Calls follow the shape of the dose curve; as a rule, active = well fitted curve in the direction sought with a large enough effect; inconclusive = small, poorly fitted or top-dose-only effect, or another doubt; inactive = no such curve, though single readings can be large; an effect the other way counts as inactive or inconclusive. Potency is read from the fitted curve at half-maximal effect.

SMILES | Nrf2 ARE act | A549 tox | Nrf2 inh | HepG2 viability | TGFb inhibitor
CCn1c(-c2ccccc2Cl)nn(CC(=O)Nc2cc(Cl)ccc2Cl)c1=S | 6.0% | -11.0% | 16.4µM* | -27.5% | -26.2%
O=C(Nc1ccc(-c2nc3ccccc3o2)c(O)c1)c1cc(-n2cnnc2)ccc1Cl | 2.0% | · | 10.3µM* | 17.8µM* | 0.0%
CC(=O)c1ccc(N2CCN(c3ncc(C(F)(F)F)cc3Cl)CC2)cc1 | -0.4% | 0.0% | ? | 1.8% | 13.4%
Cc1ccccc1CS(=O)(=O)c1nnc([C@H](Cc2ccccc2)NC(=O)OC(C)(C)C)o1 | -0.6% | -5.9%[1.84 µM] | 23.1µM* | -102.3% | ?
Cc1ccc(N2C(=O)C3C4C=CC(C4)C3C2=O)cc1 (stereo unspecified) | -0.2% | -1.8% | 0.3% | 6.6% | 14.5%
COc1ccc(NC(=O)c2cccc(Oc3ccccc3)c2)cn1 | 0.0% | -12.6% | 25.9µM* | -7.7% | ?
C[C@@H]1CN([C@@H](C)CO)S(=O)(=O)c2ccc(Br)cc2O[C@H]1CN(C)Cc1ccccc1F | -2.3% | · | · | -111.1% | ?
CCC(CC)C(=O)c1c[nH]c(C(=O)NCCOC)c1 | -0.1% | -1.1% | 16.6% | 9.3% | 2.1%
COc1ccc(OCCNC(=O)C2(C)CCN2Cc2ccc3ccccc3c2)cc1 (stereo unspecified) | -1.8% | · | · | -56.0% | 14.1µM*
O=C(Nc1ccccn1)c1onc2c1CCCC2 | ? | -4.0% | ? | 5.01µM* | 0.0%
CC(C)COc1ccc(C(=O)Nc2ccccc2[N+](=O)[O-])cc1 | 15.8% | -1.6% | ? | -13.6% | 0.0%
CCOc1ccc(S(=O)(=O)NCCc2csc(-c3ccc(Cl)cc3)n2)cc1 | 1.5% | 3.0% | · | -67.5% | 11.2µM*
Nc1ncnc(Sc2ncccn2)c1[N+](=O)[O-] | -1.9% | -15.5% | ? | 11.2µM* | 10µM*
Cn1c(=O)[nH]c(=O)c2[nH]c(N(Cc3ccccc3)Cc3ccccc3)nc21 | 1.1% | ? | · | 12.6µM* | 11.2µM*
Cc1cccc(Cn2cccc2CNS(=O)(=O)c2ccc(C)c(C)c2)c1 | 3.8% | 5.1% | · | -105.5% | 17.8µM*
Cc1cc(NC(=O)c2noc3c2CCCC3)nn1Cc1ccc(Cl)cc1 | 3.5% | -12.2% | 23.1µM* | -19.6% | ?
COc1ccc(-c2nc(N/N=C(\C)c3ccc(O)cc3)c3ccccc3n2)cc1 | -2.0% | ? | ? | -94.2% | 14.1µM*
CCOC(=O)c1cc(-c2ccc(C)cc2)n(CCC(=O)Nc2ccc(OC)c(OC)c2)c1C | -0.9% | -12.7% | 18.4µM* | -2.0% | -71.9%
Cc1ccc(C(=O)NCC(=O)OCC(=O)Nc2ccc(Cl)cc2C(F)(F)F)cc1C | 0.3% | -0.7% | 7.2% | -2.5% | 0.6%
Cc1cnn(-c2nc(-c3cccs3)cc(C(F)(F)F)n2)c1 | 0.4% | -14.0% | -18.6% | -4.3% | 3.8%
CCOC(=O)NC1(C(F)(F)F)N=C(c2ccccc2)NC1=O (stereo unspecified) | -0.5% | 7.5% | 10.7% | 1.1% | 0.3%
Cn1cc(CCNC(=O)CC2C(=O)NCCN2Cc2cccc(Oc3ccccc3)c2)cn1 (stereo unspecified) | 0.4% | 6.4% | 14.6µM* | 7.7% | 17.2%
COc1ccc2c3c1OC1CC(O)C=CC31CCN(C)C2 (stereo unspecified) | -0.3% | 0.2% | -1.7% | 1.5% | 20.1%
CCOC(=O)Cc1csc(NC(=O)c2csc3c2CCCC3)n1 | 0.1% | -0.5% | 18.4µM* | -28.5% | -24.0%
CC(C)(C)Nc1nc2cc([N+](=O)[O-])ccc2o1 | 4.9% | 1.0% | 9.4% | -4.3% | -2.0%
SMILES | Nrf2 ARE act | A549 tox | Nrf2 inh | HepG2 viability | TGFb inhibitor
CN(C(=O)CSc1nnc(-c2ccccc2)n1C)C1CCS(=O)(=O)C1 (stereo unspecified) | -0.7% | -2.1% | 4.5% | -0.1% | 0.0%
CCOC(=O)/C(C#N)=N/Nc1ccc(S(=O)(=O)N2CCc3ccccc32)cc1 | 2.5% | -2.1% | -14.6% | -29.8% | 11.2µM*
NC(=S)NN=C1c2ccccc2-c2cc(Br)ccc21 | 6.0% | -0.4% | -26.5% | 2.3% | 2.82µM*
CCCC1O[C@@H]2C[C@H]3[C@@H]4CCC5=CC(=O)C=C[C@]5(C)[C@H]4[C@@H](O)C[C@]3(C)[C@]2(C(=O)CO)O1 (stereo partly specified) | -0.3% | -16.1% | ? | -28.6% | 9.5%
Cc1cc2nc(-c3ccco3)cc(C(F)(F)F)n2n1 | 16.3% | 5.9% | 9.8% | -25.9% | -1.9%
C=CC[C@@H](CC(=O)N(CCO)Cc1ccccc1)C(=O)N[C@H](COC(=O)[C@@H](CC=C)Cc1ccc(F)cc1)Cc1c[nH]c2ccccc12 | -2.1% | ? | ? | -12.9% | ?
C[C@H]1CN([C@@H](C)CO)C(=O)CCCn2nncc2CO[C@@H]1CN(C)Cc1ccccc1C(F)(F)F | 1.9% | · | · | -36.9% | -14.9%
COc1ccc(Br)cc1C(=O)Nc1ccc(N2CCN(S(C)(=O)=O)CC2)cc1 | 2.5% | -18.4% | 18.4µM* | -20.3% | 18.5%
Cc1ccc(S(=O)(=O)/N=C(/c2ccccc2)N(C)c2ccc(O)cc2)cc1 | 0.2% | 1.8% | 23.2% | -8.7% | ?
COc1ccc(/C=C(\C#N)C(=O)Nc2ccccn2)cc1 | -0.3% | 3.1% | -6.1% | 4.4% | 7.0%
FC(F)(F)c1nc(N2CCCC2)ncc1-c1nnnn1-c1ccccc1 | -0.1% | ? | ? | -18.5% | -10.1%
N#Cc1ccc2ccn(CC(=O)NC3CCCCCC3)c2c1 | -0.3% | · | -12.4% | -1.0% | -7.8%
O=S(=O)(c1ccc(Cl)s1)N1CCC(Cc2ccccc2)CC1 | 0.2% | 15.4% | ? | 1.2% | -28.3%
CCCCCCSc1cc(C)nc2ncnn12 | 1.8% | 0.2% | ? | -18.2% | 0.2%
c1ccc(-c2cc3c(-n4cccc4)ncnc3o2)cc1 | 3.16µM* | -3.0% | 16.2% | 9.1% | -23.7%
Cc1ccccc1-n1c(SCC(=O)Nc2ccccc2Cl)nc2n[nH]c(C)c2c1=N | 0.3% | -10.3% | ? | -21.0% | -17.7%
C=CCOC(=O)C1=C(C)NC(C)=C(C(=O)OCC=C)C1/C=C/c1ccccc1 | 0.0% | -21.1% | ? | 12.6µM* | ?
Cc1c(NC(=O)c2ccc([N+](=O)[O-])o2)cccc1-c1nc2ncccc2o1 | -0.2% | -4.4% | -13.9% | 25.1µM* | ?
COc1cc(OC)c2c(-c3cccc(-c4ccc(OC)c(OC)c4)c3)cc(=O)oc2c1 | -0.6% | 3.6% | ? | -4.0% | ?
CCCCNC(=O)N1CCN(c2ccnc3cc(Cl)ccc23)CC1 | 0.5% | -4.1% | 10.3µM* | -4.2% | -5.3%
CCCCC(=O)NC(c1cccc([N+](=O)[O-])c1)c1c(OC(C)=O)ccc2ccccc12 (stereo unspecified) | 1.0% | -14.8% | ? | -34.9% | ?
